{"source": "PubChem BioAssay AID1654", "about": "(Sanford-Burnham Center for Chemical Genomics, 2009)", "note": "Out of some 290,000 compounds screened, about 1,500 (0.52%) were called active. This excerpt belongs to a sample that is enriched for actives. Unmarked numbers belong to inactive results. Rule as the data show it: active = inhibition above about 50%; inactive = the rest.", "data": [{"biological_target": "Dual specificity protein phosphatase 3 (Homo sapiens) (UniProt P51452)", "sequence (P51452 whole entry, looked up)": "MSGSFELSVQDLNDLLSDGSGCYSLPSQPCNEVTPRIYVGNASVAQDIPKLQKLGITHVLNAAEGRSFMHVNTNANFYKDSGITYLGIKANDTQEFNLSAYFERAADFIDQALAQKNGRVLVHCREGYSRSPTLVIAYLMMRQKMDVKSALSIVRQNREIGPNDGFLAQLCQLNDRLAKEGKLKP", "assay": "VHR1 phosphatase inhibitors, primary screen, biochemical, absorbance, uHTS (AID 1654)", "conditions": "recombinant VHR phosphatase, pNPP absorbance, at 13.3 µM, stronger effect = higher value", "values": [{"compound": "CCN(CC)c1ccc(/C=N/NC(=O)CNC(=O)c2cccnc2)cc1", "inhibition": "-4.7%"}, {"compound": "CCCCc1ccc(NC(=S)NCCCN2CCOCC2)cc1", "inhibition": "52.9% (active)"}, {"compound": "COc1cc(C(=O)NCc2ccncc2)cc(Br)c1OCc1ccccc1", "inhibition": "50% (active)"}, {"compound": "COC(=O)NNC1=CC(=O)CC(C)(C)C1", "inhibition": "1.2%"}, {"compound": "CCOC(=O)c1c(N)sc(C(C)=O)c1C", "inhibition": "17.4%"}, {"compound": "CCOc1ccc2c(c1)c(=O)c(S(=O)(=O)c1ccc(C)cc1)cn2CC", "inhibition": "52.5% (active)"}, {"compound": "O=c1c(-c2cccc(Cl)c2)c[nH]n1-c1ccccc1", "inhibition": "12.5%"}, {"compound": "COC(=O)c1cc(C(=O)NC(C)C2CC3CCC2C3)cc([N+](=O)[O-])c1", "note": "(stereo not drawn)", "inhibition": "-11.2%"}, {"compound": "CCc1cc(-c2nnc(SCC(=O)NC3CC3)n2C)cs1", "inhibition": "24%"}, {"compound": "Cc1cc(C)nc(NS(=O)(=O)c2ccc(N3C(=O)C4CCCCC4C3=O)cc2)n1", "note": "(stereo not drawn)", "inhibition": "57.6% (active)"}, {"compound": "CC1(C)CC(=O)C=C(Nc2ccccc2)C1", "inhibition": "-8.5%"}, {"compound": "Cc1cc(C)c(C#N)c(Nc2cccc(Br)c2)n1", "inhibition": "0.3%"}, {"compound": "COc1ccc(NC(=O)c2cc([N+](=O)[O-])ccc2NC(=O)CNC2CCCCC2C)c(OC)c1", "note": "(stereo not drawn)", "inhibition": "12.5%"}, {"compound": "COCCNC(=O)C1CCN(C(=O)C2CC(=O)N(c3ccc(C)cc3)C2)CC1", "note": "(stereo not drawn)", "inhibition": "50% (active)"}, {"compound": "Cc1c(C(=O)NCCCc2ccccc2)cccc1[N+](=O)[O-]", "inhibition": "22.5%"}, {"compound": "C=CCN1C(=O)C2(OCCCO2)c2cccc(Cl)c21", "inhibition": "19.2%"}, {"compound": "Cc1ccc(NC(=S)N(CCN2CCCCC2)Cc2ccco2)cc1C", "inhibition": "5.9%"}, {"compound": "CN(CC(=O)Nc1c(Cl)cccc1Cl)C(=O)c1ccncc1", "inhibition": "2.5%"}, {"compound": "O=c1[nH]cnc2c1c(-c1ccccc1)cn2-c1ccc(F)cc1", "inhibition": "-6.9%"}, {"compound": "CN(C)S(=O)(=O)N1CCC(Oc2cccc(C(=O)NCCCC3CCCC3)c2)CC1", "inhibition": "-1.9%"}, {"compound": "COc1ccc(Nc2cc(=O)oc3ccccc23)cc1", "inhibition": "11.9%"}, {"compound": "Cc1c(C(=O)O)nnn1-c1nonc1N", "inhibition": "17.9%"}, {"compound": "Cn1c(C(=O)N2CCCC(C(=O)NCc3ccccc3)C2)cc2sccc21", "note": "(stereo not drawn)", "inhibition": "22.8%"}, {"compound": "CCN(CC)CCCNC(=O)Cn1cnc2sc(C)c(S(=O)(=O)N3CCN(c4ncccn4)CC3)c2c1=O", "inhibition": "7.7%"}, {"compound": "Cc1cc(C)cc(NC(=S)NCCCN2CCOCC2)c1", "inhibition": "-2.7%"}, {"compound": "CCOC(=O)c1nc(N)sc1C(=O)OCC", "inhibition": "50.8% (active)"}, {"compound": "O=C(C(NS(=O)(=O)c1cccc2nsnc12)c1ccccc1)N1CCN(c2ccccn2)CC1", "note": "(stereo not drawn)", "inhibition": "52.7% (active)"}, {"compound": "O=C(C(NS(=O)(=O)c1cccc2nsnc12)c1ccccc1)N1CCN(c2ccccc2)CC1", "note": "(stereo not drawn)", "inhibition": "-12.8%"}, {"compound": "COc1ccc(CCNS(=O)(=O)c2ccc(F)cc2)cc1OC", "inhibition": "2.8%"}, {"compound": "Cc1cc(C)cc(N(CCC#N)C(=O)CN2C(=O)NC3(CCCC3)C2=O)c1", "inhibition": "-12.4%"}, {"compound": "COCCCNC(=O)C1CC(=O)N(c2ccc(C)cc2)C1", "note": "(stereo not drawn)", "inhibition": "3.4%"}, {"compound": "COc1ccc2[nH]c(C(=O)N/N=C/c3cc(OC)c(OC)c(OC)c3)cc2c1", "inhibition": "14.1%"}, {"compound": "Cc1ccc(OCC(=O)OC(C)CN(C)Cc2ccccc2)cc1", "note": "(stereo not drawn)", "inhibition": "-3.9%"}, {"compound": "CC(=O)N1CCN(CC(=O)Nc2ccc(C)c(F)c2)CC1", "inhibition": "0.1%"}, {"compound": "CCOC(=O)CC1COCCN1C(=O)c1cc(COc2ccc(F)c(F)c2)on1", "note": "(stereo not drawn)", "inhibition": "-31.1%"}, {"compound": "O=C(CCS(=O)(=O)c1ccc2c(c1)NC(=O)CS2)NCc1ccccc1Cl", "inhibition": "25.2%"}, {"compound": "CC(=O)c1ccc(OC(=O)N2CCOCC2)cc1", "inhibition": "1.7%"}, {"compound": "CCN1C(=NCCc2cccnc2)N[C@@H](c2ccccc2)[C@H](C(=O)OC)[C@H]1C", "inhibition": "36%"}, {"compound": "COc1cccc(NC(=S)NCCCN2CCOCC2)c1", "inhibition": "16.2%"}, {"compound": "COc1cccc2cc(-c3cc(=O)oc4cc(C)c(O)cc34)oc12", "inhibition": "-16.6%"}, {"compound": "Cc1ccc(S(=O)(=O)Nc2nc(C)cc(-n3nc(C)cc3C)n2)cc1", "inhibition": "28.3%"}, {"compound": "CC1CCN(C(=O)/C(=C\\c2ccccc2F)NC(=O)c2ccccc2)CC1", "inhibition": "18.5%"}, {"compound": "Cc1cc(=O)oc2c3c(cc(OCC(=O)NCc4ccccn4)c12)OC(C)(C)CC3", "inhibition": "-2.9%"}, {"compound": "Cc1cccc(C(=O)N2CCCC(Nc3ccc(C(C)C)cc3)C2)n1", "note": "(stereo not drawn)", "inhibition": "10.8%"}, {"compound": "CC(=O)N[C@@H](C)C(=O)N1CCC(n2nccc2NC(=O)CCCc2ccccc2)CC1", "inhibition": "10.4%"}, {"compound": "Fc1ccc(/C=N/n2c(COc3ccccc3)n[nH]c2=S)cc1", "inhibition": "26.3%"}, {"compound": "COC(=O)Cc1cnc(NC(=O)CSc2nc(C(C)C)cc(=O)[nH]2)s1", "inhibition": "-28.8%"}, {"compound": "Cc1ccc(C(=O)N2CCCC2)c(F)c1F", "inhibition": "11.9%"}, {"compound": "CN(C(=O)c1ccccc1)c1nccnc1C#N", "inhibition": "25%"}, {"compound": "COc1ccc(OC)c(CNC(=O)Cn2nc(C)c3c(C)n(-c4ccc(C)cc4)nc3c2=O)c1", "inhibition": "-9%"}, {"compound": "Cc1ccccc1Nc1c([N+](=O)[O-])ccc2nonc12", "inhibition": "17.2%"}, {"compound": "Cn1c(=O)n(C)c2cc(S(=O)(=O)N3CCCc4ccccc43)ccc21", "inhibition": "3.5%"}, {"compound": "Cc1cc(/C=C2\\SC(=O)N(C)C2=O)c(C)n1-c1cccc(C(=O)O)c1", "inhibition": "15.5%"}, {"compound": "Cc1cc(C)nc(SC2CCCCC2NS(=O)(=O)c2ccc(Cl)cc2)n1", "note": "(stereo not drawn)", "inhibition": "1.5%"}, {"compound": "CCOC(=O)c1ccc(NC(=O)c2nc[nH]c2C(=O)N[C@@H](CCCCNC(=O)OC(C)(C)C)C(=O)OC(C)(C)C)cc1", "inhibition": "3.3%"}, {"compound": "COc1cccc(-c2coc3cc4oc(=O)c(CC(=O)O)c(C)c4cc23)c1", "inhibition": "57.3% (active)"}, {"compound": "O=C(CNC(=O)c1cccnc1)N/N=C/c1cccnc1", "inhibition": "17.2%"}, {"compound": "O=S(=O)(NC1CCCCC1N1CCCCC1)c1ccc(Cl)cc1", "note": "(stereo not drawn)", "inhibition": "52% (active)"}, {"compound": "COc1ccc(OC)c(C(O)c2nc3ccccc3n2C)c1", "note": "(stereo not drawn)", "inhibition": "57% (active)"}, {"compound": "Cc1c(CC(=O)N2CCN(C(=O)C3COc4ccccc4O3)CC2)c(=O)oc2c(O)c(O)ccc12", "note": "(stereo not drawn)", "inhibition": "9.7%"}, {"compound": "COc1ccc(NC(=S)N2CCCC(CO)C2)c(OC)c1", "note": "(stereo not drawn)", "inhibition": "-17.2%"}, {"compound": "CCn1c(=S)sc2c(=O)n(CC(=O)Nc3ccc(OC)cc3)c(C)nc21", "inhibition": "57.9% (active)"}, {"compound": "O=S(=O)(NC1CCCCC1N1CCC(O)CC1)c1ccc(Cl)cc1", "note": "(stereo not drawn)", "inhibition": "17.2%"}, {"compound": "Cc1c(CCC(=O)O)c(=O)oc2c(C)c(OCc3ccccc3Cl)ccc12", "inhibition": "57.3% (active)"}, {"compound": "CCOc1ccc(NC(=O)CN2CCN(CC(=O)Nc3ccc(OC)cc3)CC2)cc1", "inhibition": "-3.3%"}, {"compound": "Cc1ccc(S(=O)(=O)NCC(=O)N2CCOCCOCCOCCOCC2)cc1", "inhibition": "33.9%"}, {"compound": "CCOc1ccc(-c2noc(CCC(=O)NC3CCCC3)n2)cc1OC", "inhibition": "27.7%"}, {"compound": "COc1ccccc1OCCOc1ccc(/C=C2\\C(=N)N3N=C(C)SC3=NC2=O)cc1", "inhibition": "59.3% (active)"}, {"compound": "CCOc1ccc(-n2c(SCC(=O)Nc3ccc(OC)cc3)nc3sc4c(c3c2=O)CCN(C)C4)cc1", "inhibition": "5.3%"}, {"compound": "COc1cccc2cc(C(=O)NCc3ccc(C)cc3)c(=N)oc12", "inhibition": "53.5% (active)"}, {"compound": "CCOc1ccc(N(CC(=O)NCc2ccc(OC)cc2)S(=O)(=O)c2c(C)noc2C)cc1", "inhibition": "30.2%"}, {"compound": "COc1ccc(-c2cc(C(=O)N(C)Cc3ccccc3)c3ccccc3n2)cc1", "inhibition": "12.2%"}, {"compound": "O=C(c1nnc(-c2ccc(Cl)cc2)o1)C1CCCC1", "inhibition": "51.3% (active)"}, {"compound": "CCCCOP(=O)(c1ccc(N(C)C)cc1)C(O)c1cc(OC)ccc1OC", "note": "(stereo not drawn)", "inhibition": "6.1%"}, {"compound": "Cc1ccc(NC(=S)N(CCCN2CCC(C)CC2)Cc2ccco2)cc1", "inhibition": "53.6% (active)"}, {"compound": "OC(CNCc1ccc2c(c1)OCO2)COc1ccccc1", "note": "(stereo not drawn)", "inhibition": "0.8%"}, {"compound": "COc1ccc(-c2cc(C(=O)n3cnc4ccccc43)c3ccccc3n2)cc1", "inhibition": "51.6% (active)"}, {"compound": "CN(CC(=O)Nc1ccc(Cl)cc1)C(=O)CNC(=O)c1ccc2ccccc2c1", "inhibition": "27.9%"}, {"compound": "CCn1cc(S(=O)(=O)c2cccc(C)c2)c(=O)c2cc(F)c(N3CCN(C)CC3)cc21", "inhibition": "5.7%"}, {"compound": "CCOc1ccc2[nH]c(C(=O)N/N=C/c3cccc(OC)c3OC)cc2c1", "inhibition": "26.8%"}, {"compound": "Cn1nnc(NC(=S)NC(=O)c2ccccc2)n1", "inhibition": "8.5%"}, {"compound": "COc1ccc([N+](=O)[O-])cc1N(CC(=O)Nc1ccccc1C(=O)N1CCOCC1)S(C)(=O)=O", "inhibition": "29.6%"}, {"compound": "CC(C)c1ccc(NC2CCCN(C(=O)c3ccncc3)C2)cc1", "note": "(stereo not drawn)", "inhibition": "13.7%"}, {"compound": "COc1cc(Cl)ccc1OCc1cc(C(=O)N(C)CCc2c(C)n[nH]c2C)no1", "inhibition": "1.6%"}, {"compound": "O=[N+]([O-])c1cc([N+](=O)[O-])c(Oc2cc(F)cc(F)c2F)cc1NN1CCCCC1", "inhibition": "16.6%"}, {"compound": "CC1CN(C(=S)Nc2ccc(Br)cc2Cl)CC(C)O1", "note": "(stereo not drawn)", "inhibition": "15%"}, {"compound": "O=S(=O)(c1ccc2c(c1)OCCO2)N1CCc2ccccc21", "inhibition": "13.6%"}, {"compound": "O=C(O)CC(CC(=O)N1CCOCC1)c1ccccc1", "note": "(stereo not drawn)", "inhibition": "-12.8%"}, {"compound": "COc1ccc2oc(=O)cc(-c3cc4ccccc4o3)c2c1", "inhibition": "52.7% (active)"}, {"compound": "COc1ccc(S(=O)(=O)N2CCC(C(=O)N3CCCC3)CC2)cc1C", "inhibition": "-11.4%"}, {"compound": "CCC(CC)C(=O)N1CCN(c2cccc(C)c2C)CC1", "inhibition": "-4.1%"}, {"compound": "Cc1cc(-c2nnc(SCC(=O)Nc3ccc(F)cc3)n2N)n[nH]1", "inhibition": "8%"}, {"compound": "CCn1nnnc1SCC(=O)Nc1ccc(N(C)C)cc1", "inhibition": "54.4% (active)"}, {"compound": "CCS(=O)(=O)NCCc1ccc(OC)c(OC)c1", "inhibition": "3.5%"}, {"compound": "Cc1cc(C)nc(NNC2=CC(=O)CC(C)(C)C2)n1", "inhibition": "51.3% (active)"}, {"compound": "CCn1c(=S)sc2c(=O)n(CC(=O)Nc3cccc(Br)c3)c(C)nc21", "inhibition": "-3.6%"}, {"compound": "Cc1cccc2nc(CNc3ccc(F)cc3)cn12", "inhibition": "-14.9%"}, {"compound": "COC(=O)c1c(C)[nH]c(C(=O)/C=C/c2ccc(Cl)cc2)c1C", "inhibition": "-0.3%"}]}]}
